What all share (assay): DAPPL (digital affinity profiling via proximity ligation, sequencing); 10 mM Tris-HCl pH 7.5, 50 mM NaCl, 1 mM DTT, 4% glycerol, room temperature, 30 min; GST-TFs on glutathione beads, 16-mer random dsDNA library, 0.1% formaldehyde crosslink after washing; high values mean tight binding
One experiment has as its target T1, FEV (Homo sapiens, UniProt Q99581 1-238).
T1 sequence: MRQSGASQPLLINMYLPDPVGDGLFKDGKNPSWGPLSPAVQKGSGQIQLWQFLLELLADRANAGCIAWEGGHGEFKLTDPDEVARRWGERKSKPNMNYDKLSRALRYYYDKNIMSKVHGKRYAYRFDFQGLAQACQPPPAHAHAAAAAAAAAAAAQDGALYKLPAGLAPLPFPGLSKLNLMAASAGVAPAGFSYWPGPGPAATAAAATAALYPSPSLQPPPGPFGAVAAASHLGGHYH
The following applies: protein: recombinant; tags: N-terminal GST; dsDNA, one strand shown. The procedure, abridged: (§1)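 Human transcription factors carrying a GST fusion were produced in yeast, bound to glutathione beads, tagged with DNA barcodes and pooled together with a tag-only sample. Each pool was held with 200 nmole of a random double-stranded 16-mer DNA library in Tris/NaCl/DTT/glycerol buffer for 30 min at room temperature, then washed, crosslinked in 0.1% formaldehyde, proximity-ligated with BsaI/T4 ligase (1 h, 37 °C), PCR-amplified and sequenced on an Illumina NextSeq500. Binding signal is the read frequency of each hexamer for a given factor divided by its frequency in the tag-only sample.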

The next experiment addresses ETV5 (Homo sapiens, UniProt P41161 1-510). The following applies: protein: recombinant; tags: N-terminal GST; dsDNA, one strand shown. Summed up: as §1
For a further experiment, the target named is HSF1 (Homo sapiens, UniProt Q00613 1-529). The following applies: protein: recombinant; tags: N-terminal GST; chain copies: 3; dsDNA, one strand shown. The procedure, abridged: as §1
HSF1, sequence (Q00613 whole entry): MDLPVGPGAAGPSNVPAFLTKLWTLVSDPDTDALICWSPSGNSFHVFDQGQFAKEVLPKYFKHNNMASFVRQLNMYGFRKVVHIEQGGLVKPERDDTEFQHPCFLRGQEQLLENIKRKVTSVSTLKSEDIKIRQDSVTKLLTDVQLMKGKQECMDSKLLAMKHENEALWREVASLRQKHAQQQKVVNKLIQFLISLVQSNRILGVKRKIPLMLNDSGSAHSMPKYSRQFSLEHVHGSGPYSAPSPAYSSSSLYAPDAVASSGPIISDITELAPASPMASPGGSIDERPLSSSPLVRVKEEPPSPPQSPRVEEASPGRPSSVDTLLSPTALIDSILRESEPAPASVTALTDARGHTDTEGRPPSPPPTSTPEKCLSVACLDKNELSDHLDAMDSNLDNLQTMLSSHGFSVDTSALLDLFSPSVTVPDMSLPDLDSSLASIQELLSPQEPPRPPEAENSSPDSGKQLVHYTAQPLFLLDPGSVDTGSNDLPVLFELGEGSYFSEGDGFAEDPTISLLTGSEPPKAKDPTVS
Another experiment concerns the target T2, SPIC (Homo sapiens, UniProt Q8N5J4 1-248).
T2 sequence: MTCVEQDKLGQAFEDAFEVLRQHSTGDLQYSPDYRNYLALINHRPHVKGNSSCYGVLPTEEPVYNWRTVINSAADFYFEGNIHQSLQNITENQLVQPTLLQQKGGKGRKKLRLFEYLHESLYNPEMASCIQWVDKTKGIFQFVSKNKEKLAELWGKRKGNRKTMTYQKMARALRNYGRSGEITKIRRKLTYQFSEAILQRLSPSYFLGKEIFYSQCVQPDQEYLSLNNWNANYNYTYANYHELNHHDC
The following applies: protein: recombinant; tags: N-terminal GST; dsDNA, one strand shown. The procedure, abridged:
as §1

The target of another experiment is ELF4 (Homo sapiens, UniProt Q99607 1-663). Conditions: protein: recombinant; tags: N-terminal GST; dsDNA, one strand shown. Summed up:
as §1

The target of another experiment is T3, ELK4 (Homo sapiens, UniProt P28324-2 1-405).
T3 sequence: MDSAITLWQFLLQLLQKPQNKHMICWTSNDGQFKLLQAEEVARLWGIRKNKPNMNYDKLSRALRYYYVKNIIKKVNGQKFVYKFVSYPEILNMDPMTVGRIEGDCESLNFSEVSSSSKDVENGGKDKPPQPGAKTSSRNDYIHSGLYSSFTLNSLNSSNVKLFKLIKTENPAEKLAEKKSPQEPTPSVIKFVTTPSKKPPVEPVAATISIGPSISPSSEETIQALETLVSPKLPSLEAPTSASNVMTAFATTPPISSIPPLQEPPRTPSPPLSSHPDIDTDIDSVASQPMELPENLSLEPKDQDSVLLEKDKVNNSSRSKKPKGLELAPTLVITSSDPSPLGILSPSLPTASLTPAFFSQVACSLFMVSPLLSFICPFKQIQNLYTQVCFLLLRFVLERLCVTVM
Conditions: protein: recombinant; tags: N-terminal GST; dsDNA, one strand shown. Summed up:
as §1

The next experiment deals with T4, ETV2 (Homo sapiens, UniProt O00321 1-342).
T4 sequence: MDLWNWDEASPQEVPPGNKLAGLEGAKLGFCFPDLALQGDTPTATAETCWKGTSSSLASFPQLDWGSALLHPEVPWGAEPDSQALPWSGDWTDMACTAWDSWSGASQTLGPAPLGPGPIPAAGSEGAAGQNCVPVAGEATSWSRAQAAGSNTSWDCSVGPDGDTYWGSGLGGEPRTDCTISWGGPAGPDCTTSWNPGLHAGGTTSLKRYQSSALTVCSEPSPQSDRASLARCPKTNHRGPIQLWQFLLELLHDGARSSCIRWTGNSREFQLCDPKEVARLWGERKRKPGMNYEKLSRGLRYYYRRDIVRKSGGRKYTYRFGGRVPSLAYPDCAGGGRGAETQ
Conditions: protein: recombinant; tags: N-terminal GST; dsDNA, one strand shown. Summed up: as §1

The target of a further experiment is T5, ELF3 (Homo sapiens, UniProt P78545 1-371).
T5 sequence: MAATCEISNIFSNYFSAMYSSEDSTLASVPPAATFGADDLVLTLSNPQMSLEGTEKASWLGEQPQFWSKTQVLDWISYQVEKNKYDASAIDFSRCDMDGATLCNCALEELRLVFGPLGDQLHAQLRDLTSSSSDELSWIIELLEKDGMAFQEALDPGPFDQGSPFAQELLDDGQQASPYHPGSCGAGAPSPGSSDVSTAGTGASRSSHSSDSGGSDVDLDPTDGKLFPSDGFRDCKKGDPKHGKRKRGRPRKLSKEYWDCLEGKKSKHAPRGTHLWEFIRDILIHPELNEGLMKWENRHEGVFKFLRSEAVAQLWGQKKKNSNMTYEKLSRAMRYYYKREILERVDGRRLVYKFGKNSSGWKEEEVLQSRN
The following applies: protein: recombinant; tags: N-terminal GST; dsDNA, one strand shown. The procedure, abridged: as §1

A further experiment deals with CRX (Homo sapiens, UniProt O43186 1-299). Conditions: protein: recombinant; tags: N-terminal GST; dsDNA, one strand shown. Summed up: as §1
CRX, sequence (O43186 whole entry): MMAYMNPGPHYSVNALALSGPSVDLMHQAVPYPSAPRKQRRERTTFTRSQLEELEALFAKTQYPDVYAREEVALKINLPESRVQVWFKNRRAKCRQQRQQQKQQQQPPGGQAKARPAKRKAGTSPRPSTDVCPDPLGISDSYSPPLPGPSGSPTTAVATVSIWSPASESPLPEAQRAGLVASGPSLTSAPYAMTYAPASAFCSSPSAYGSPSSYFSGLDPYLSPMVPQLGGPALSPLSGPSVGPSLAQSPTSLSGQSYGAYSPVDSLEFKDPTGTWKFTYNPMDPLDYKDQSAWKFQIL
In the next experiment the target is ETV1 (Homo sapiens, UniProt P50549 1-477). The following applies: protein: recombinant; tags: N-terminal GST; dsDNA, one strand shown. Summed up: as §1
ETV1, sequence (P50549 whole entry): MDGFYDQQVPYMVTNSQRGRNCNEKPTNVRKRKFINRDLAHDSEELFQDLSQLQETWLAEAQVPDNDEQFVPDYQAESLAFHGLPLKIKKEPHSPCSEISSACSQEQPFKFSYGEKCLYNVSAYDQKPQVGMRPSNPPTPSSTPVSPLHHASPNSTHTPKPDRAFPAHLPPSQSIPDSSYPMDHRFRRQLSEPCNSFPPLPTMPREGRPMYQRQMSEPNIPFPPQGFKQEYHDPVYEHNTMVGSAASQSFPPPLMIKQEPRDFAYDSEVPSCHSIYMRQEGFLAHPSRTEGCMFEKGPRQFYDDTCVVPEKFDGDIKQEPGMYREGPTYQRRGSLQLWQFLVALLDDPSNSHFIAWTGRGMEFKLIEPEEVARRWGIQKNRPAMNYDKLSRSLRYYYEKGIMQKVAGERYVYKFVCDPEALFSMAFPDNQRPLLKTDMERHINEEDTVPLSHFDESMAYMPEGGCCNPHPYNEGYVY
For a further experiment, the target named is T6, ERF (Homo sapiens, UniProt P50548 1-548).
T6 sequence: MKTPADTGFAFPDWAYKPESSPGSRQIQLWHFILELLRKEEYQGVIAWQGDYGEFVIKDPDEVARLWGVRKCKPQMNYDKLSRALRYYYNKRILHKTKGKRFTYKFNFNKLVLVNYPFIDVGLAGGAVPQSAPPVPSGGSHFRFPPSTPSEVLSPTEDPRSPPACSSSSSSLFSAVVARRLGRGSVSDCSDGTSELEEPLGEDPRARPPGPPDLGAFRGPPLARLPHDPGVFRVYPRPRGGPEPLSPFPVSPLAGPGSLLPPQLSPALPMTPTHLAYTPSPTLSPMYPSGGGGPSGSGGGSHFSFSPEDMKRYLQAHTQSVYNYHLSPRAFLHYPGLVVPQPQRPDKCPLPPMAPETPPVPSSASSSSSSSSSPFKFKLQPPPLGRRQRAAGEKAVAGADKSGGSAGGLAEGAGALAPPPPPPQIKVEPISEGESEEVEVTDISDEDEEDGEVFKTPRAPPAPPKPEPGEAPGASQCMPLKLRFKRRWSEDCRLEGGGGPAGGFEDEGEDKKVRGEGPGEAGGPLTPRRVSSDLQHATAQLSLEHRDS
Conditions: protein: recombinant; tags: N-terminal GST; dsDNA, one strand shown. Summed up:
as §1

For the next experiment, the target named is T7, ETV3L (Homo sapiens, UniProt Q6ZN32 1-361).
T7 sequence: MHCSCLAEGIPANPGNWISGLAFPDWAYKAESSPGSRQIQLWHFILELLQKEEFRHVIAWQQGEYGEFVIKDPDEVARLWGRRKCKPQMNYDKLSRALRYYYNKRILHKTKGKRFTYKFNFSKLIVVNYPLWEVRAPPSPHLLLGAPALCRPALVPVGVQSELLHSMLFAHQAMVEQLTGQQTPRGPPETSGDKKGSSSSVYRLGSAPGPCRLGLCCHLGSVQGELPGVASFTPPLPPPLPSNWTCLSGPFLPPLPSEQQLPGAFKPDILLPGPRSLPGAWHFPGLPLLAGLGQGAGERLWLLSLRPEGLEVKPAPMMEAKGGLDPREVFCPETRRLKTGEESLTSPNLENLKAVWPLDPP
Conditions: protein: recombinant; tags: N-terminal GST; dsDNA, one strand shown. Summed up:
as §1

The target in the next experiment is T8, ETS2 (Homo sapiens, UniProt P15036 1-469).
T8 sequence: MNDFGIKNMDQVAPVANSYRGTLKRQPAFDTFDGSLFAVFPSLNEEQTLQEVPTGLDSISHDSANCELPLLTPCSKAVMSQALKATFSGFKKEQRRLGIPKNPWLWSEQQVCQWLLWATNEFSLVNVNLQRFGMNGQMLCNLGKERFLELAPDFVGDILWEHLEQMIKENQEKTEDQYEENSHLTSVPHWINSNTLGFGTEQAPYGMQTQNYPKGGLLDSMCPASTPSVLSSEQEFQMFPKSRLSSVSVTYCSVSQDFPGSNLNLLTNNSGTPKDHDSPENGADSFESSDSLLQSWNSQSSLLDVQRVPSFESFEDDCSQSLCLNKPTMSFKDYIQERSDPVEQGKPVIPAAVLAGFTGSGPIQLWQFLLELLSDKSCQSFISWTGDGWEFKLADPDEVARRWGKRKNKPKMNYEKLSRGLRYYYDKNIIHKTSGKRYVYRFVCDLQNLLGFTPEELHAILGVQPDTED
The following applies: protein: recombinant; tags: N-terminal GST; dsDNA, one strand shown. The procedure, abridged: as §1

In a further experiment the target is T9, SPDEF (Homo sapiens, UniProt O95238 1-335).
T9 sequence: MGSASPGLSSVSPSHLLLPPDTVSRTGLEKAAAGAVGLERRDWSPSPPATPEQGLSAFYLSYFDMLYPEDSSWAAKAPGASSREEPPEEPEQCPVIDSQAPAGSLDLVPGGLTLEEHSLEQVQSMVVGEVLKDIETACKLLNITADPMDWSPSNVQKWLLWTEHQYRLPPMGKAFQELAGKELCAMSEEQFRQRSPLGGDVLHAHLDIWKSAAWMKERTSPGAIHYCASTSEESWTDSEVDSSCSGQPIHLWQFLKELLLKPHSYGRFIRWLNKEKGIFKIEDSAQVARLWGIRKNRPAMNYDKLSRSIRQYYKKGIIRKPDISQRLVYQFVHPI
Conditions: protein: recombinant; tags: N-terminal GST; dsDNA, one strand shown. The procedure, abridged:
as §1

The target in another experiment is T10, ETV7 (Homo sapiens, UniProt Q9Y603 1-341).
T10 sequence: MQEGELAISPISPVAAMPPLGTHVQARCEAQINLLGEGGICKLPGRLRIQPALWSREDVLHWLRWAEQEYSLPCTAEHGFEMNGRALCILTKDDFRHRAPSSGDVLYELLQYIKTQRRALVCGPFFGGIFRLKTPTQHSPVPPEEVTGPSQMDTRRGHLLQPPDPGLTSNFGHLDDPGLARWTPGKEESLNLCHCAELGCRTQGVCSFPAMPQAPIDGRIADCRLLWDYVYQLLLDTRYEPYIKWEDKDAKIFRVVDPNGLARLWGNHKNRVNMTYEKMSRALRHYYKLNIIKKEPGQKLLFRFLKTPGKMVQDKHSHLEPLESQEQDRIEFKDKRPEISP
The following applies: protein: recombinant; tags: N-terminal GST; dsDNA, one strand shown. The procedure, abridged: as §1

For a further experiment, the target named is T11, ELF5 (Homo sapiens, UniProt Q9UKW6-2 1-255).
T11 sequence: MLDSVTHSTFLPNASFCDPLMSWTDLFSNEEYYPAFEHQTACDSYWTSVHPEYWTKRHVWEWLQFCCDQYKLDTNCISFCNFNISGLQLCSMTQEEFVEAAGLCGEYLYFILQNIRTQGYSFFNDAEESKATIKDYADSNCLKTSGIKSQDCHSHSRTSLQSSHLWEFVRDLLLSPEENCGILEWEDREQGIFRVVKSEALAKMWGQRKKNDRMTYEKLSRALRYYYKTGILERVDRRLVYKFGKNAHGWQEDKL
The following applies: protein: recombinant; tags: N-terminal GST; dsDNA, one strand shown. The procedure, abridged: as §1

The target of the next experiment is T12, ETV3 (Homo sapiens, UniProt P41162-2 1-143).
T12 sequence: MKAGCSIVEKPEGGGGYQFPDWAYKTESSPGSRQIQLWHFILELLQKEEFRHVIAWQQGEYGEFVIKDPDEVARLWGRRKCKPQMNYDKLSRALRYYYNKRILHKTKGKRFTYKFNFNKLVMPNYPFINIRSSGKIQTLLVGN
Conditions: protein: recombinant; tags: N-terminal GST; dsDNA, one strand shown. The procedure, abridged:
as §1

Another experiment concerns the target ETV6 (Homo sapiens, UniProt P41212 1-452). Conditions: protein: recombinant; tags: N-terminal GST; dsDNA, one strand shown. The procedure, abridged:
as §1

ETV6, sequence (P41212 whole entry): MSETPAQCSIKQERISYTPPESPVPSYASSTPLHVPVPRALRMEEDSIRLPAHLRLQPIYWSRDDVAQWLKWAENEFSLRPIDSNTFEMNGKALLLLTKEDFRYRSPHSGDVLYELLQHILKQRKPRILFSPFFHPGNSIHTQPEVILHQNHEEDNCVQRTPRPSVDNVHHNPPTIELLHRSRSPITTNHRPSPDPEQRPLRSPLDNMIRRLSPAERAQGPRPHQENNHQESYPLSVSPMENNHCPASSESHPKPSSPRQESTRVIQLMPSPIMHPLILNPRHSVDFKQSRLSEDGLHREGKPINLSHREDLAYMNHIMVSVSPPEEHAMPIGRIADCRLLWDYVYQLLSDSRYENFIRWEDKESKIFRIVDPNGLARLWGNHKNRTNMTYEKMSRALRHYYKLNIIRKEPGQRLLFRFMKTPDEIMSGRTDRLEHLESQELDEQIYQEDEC
ETV5, sequence (P41161 whole entry): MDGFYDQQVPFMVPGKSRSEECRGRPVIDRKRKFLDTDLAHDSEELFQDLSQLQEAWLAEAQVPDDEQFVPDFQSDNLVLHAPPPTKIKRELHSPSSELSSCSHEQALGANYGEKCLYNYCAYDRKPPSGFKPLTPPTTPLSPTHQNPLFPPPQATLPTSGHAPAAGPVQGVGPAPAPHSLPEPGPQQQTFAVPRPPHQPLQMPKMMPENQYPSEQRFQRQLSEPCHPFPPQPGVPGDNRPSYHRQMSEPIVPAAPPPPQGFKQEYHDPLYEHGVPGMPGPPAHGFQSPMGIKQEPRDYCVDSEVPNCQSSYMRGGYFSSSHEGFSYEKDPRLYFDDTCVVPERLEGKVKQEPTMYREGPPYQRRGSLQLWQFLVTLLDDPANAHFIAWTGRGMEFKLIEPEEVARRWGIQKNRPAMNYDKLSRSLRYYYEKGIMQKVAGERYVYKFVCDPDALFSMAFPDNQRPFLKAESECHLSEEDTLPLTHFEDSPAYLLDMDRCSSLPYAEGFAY
ELF4, sequence (Q99607 whole entry): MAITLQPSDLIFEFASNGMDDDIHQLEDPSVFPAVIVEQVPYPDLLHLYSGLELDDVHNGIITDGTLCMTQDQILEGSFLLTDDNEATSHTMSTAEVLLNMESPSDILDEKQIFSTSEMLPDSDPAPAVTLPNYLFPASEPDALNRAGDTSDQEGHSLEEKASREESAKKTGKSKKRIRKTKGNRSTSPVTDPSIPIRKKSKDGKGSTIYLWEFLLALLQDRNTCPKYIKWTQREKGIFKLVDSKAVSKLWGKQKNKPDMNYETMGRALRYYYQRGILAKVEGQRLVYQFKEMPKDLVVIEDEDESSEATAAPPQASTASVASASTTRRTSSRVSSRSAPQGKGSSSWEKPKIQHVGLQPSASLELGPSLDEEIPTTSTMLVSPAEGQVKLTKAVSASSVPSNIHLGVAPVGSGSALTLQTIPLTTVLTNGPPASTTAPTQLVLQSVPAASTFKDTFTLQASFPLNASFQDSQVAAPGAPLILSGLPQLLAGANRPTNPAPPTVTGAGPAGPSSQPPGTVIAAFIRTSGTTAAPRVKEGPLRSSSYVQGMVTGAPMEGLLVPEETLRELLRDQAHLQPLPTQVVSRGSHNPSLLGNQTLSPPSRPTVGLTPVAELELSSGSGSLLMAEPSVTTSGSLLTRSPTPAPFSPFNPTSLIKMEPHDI

For the sequence ACAATC, the binding signal is 1.11 fold enrichment (6-mer frequency, TF over GST control) with FEV; 1.1 fold enrichment (6-mer frequency, TF over GST control) in the experiment with ETV5; 1.43 fold enrichment (6-mer frequency, TF over GST control) with HSF1; 1.17 fold enrichment (6-mer frequency, TF over GST control) with SPIC; 1.11 fold enrichment (6-mer frequency, TF over GST control) with ELF4; 1.15 fold enrichment (6-mer frequency, TF over GST control) in the experiment with ELK4. Besides, the binding signal with ETV2 was 1.18 fold enrichment (6-mer frequency, TF over GST control); with ELF3, 1.29 fold enrichment (6-mer frequency, TF over GST control); with CRX it was 1.36 fold enrichment (6-mer frequency, TF over GST control); with ETV1 it was 1.16 fold enrichment (6-mer frequency, TF over GST control); with ERF it was 1.2 fold enrichment (6-mer frequency, TF over GST control); with ETV3L, 1.14 fold enrichment (6-mer frequency, TF over GST control). The binding signal is 1.17 fold enrichment (6-mer frequency, TF over GST control) with ETS2; 1.16 fold enrichment (6-mer frequency, TF over GST control) with SPDEF; 1.16 fold enrichment (6-mer frequency, TF over GST control) with ETV7; 1.19 fold enrichment (6-mer frequency, TF over GST control) with ELF5; 1.14 fold enrichment (6-mer frequency, TF over GST control) with ETV3; 1.12 fold enrichment (6-mer frequency, TF over GST control) in the experiment with ETV6.
